# Source: PubChem BioAssay (NCI)
# The panel holds about 83,000 compounds, 20% with a hit somewhere; the sample as a whole holds those more often.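 Treatment: one concentration, 48 hours, 96-well format. Scoring: percent growth, with anything below 10 considered active.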 Values without a mark were called inactive. Calls of active or inactive are those of the source.
# Key:
# Test in all cases: NCI-60 one-dose screen, 48 h (100 = growth as untreated, 0 = no growth, -100 = all killed)
# Conditions in all cases: 10 µM unless noted
# BT-549 breast = system: BT-549 breast
# MDA-MB-435 melanoma = system: MDA-MB-435 melanoma
# SW-620 colon = system: SW-620 colon
# MCF7 breast = system: MCF7 breast
# HCT-116 colon = system: HCT-116 colon
# HCC-2998 colon = system: HCC-2998 colon
# KM12 colon = system: KM12 colon
SMILES,growth (BT-549 breast),growth (MDA-MB-435 melanoma),growth (SW-620 colon),growth (MCF7 breast),growth (HCT-116 colon),growth (HCC-2998 colon),growth (KM12 colon)
O=[P@@]1(c2ccccc2)O[C@H](COCc2ccccc2)[C@@H](OCc2ccccc2)[C@H](OCc2ccccc2)[C@H]1NCc1ccccc1,4.37% (active),9.72% (active),21.6%,9.59% (active),8.21% (active),38.8%,15.3%
Cc1c(C)c(N2C(=O)C=CC2=O)c(C)c(C)c1N1C(=O)C=CC1=O,110%,102%,81.7%,103%,83%,97.1%,119%
COc1ccc(C2=NNC(c3cc(Cc4ccc(O)c(C5CC(c6ccc(OC)cc6)=NN5)c4)ccc3O)C2)cc1 (configuration not stated),58.1%,12.1%,30.3%,26.1%,28.3%,55.5%,55.4%
C=CCCCCCCCCC(=O)[O][Sn]([CH2]CCC)([CH2]CCC)[CH2]CCC,-99.2% (active),-86% (active),-81.7% (active),-66.4% (active),-95.8% (active),-97.9% (active),-92.6% (active)
CCOC(=O)C1=NN(c2ccc(Cl)cc2)C2C3N(c4ccc(Cl)cc4)N=C(C(=O)OCC)N3c3ccccc3N12 (configuration not stated),123%,100%,110%,85.7%,87.9%,97.5%,103%
CSc1nc2c(c(=O)n1C)C(c1ccccc1)C1=C(N2)/C(=C/c2ccccc2)CCC1 (configuration not stated),37.9%,4.1% (active),47.1%,56.7%,39.5%,71.4%,71.4%
COc1ccc(-c2csc(NC(=O)c3cc(OC)c(OC)c(OC)c3)n2)cc1,106%,96.4%,102%,98.3%,106%,112%,108%
COc1ccc(COC(C)=O)cc1,99.7%,111%,98.8%,102%,107%,114%,104%
COc1c(O)cc2oc3cc(O)c(CC=C(C)C)c(O)c3c(=O)c2c1C/C=C(\C)CCC=C(C)C,99.3%,78.4%,41.5%,21.9%,-29.6% (active),-0.115% (active),25%
S=C1SCN(Cc2ccccc2)CN1Cc1ccco1,102%,37.8%,41.7%,18.2%,25.5%,103%,58.2%
Cn1cc(-c2nc(-c3c[nH]c4ncccc34)cs2)c2cccnc21,64.7%,5.79% (active),60.4%,59%,41.7%,76.1%,52.1%
COc1cccc2c1C(=O)c1c(O)c3c(c(O)c1C2=O)C[C@@](O)(/C(C)=N/NC(=O)c1cccc([N+](=O)[O-])c1)C[C@@H]3OC1CC(N)C(O)C(C)O1 (some centres not stated),-14.9% (active),-34.3% (active),-43.5% (active),-8.97% (active),-53.8% (active),-58.2% (active),-39.2% (active)
NC(=Nc1ccccc1)SCCCCSC(N)=Nc1ccccc1,86.4%,89.4%,92.3%,87.5%,88%,77.6%,94.2%
O=C(Oc1ccc[nH]c1=O)c1cccc(Cl)c1,88.4%,108%,115%,93.9%,88.5%,106%,104%
CC(NC(=O)C(C)Oc1ccc(Cl)cc1Cl)C(=O)O (configuration not stated),108%,104%,105%,99.1%,89.6%,94.4%,109%
CC(CCC(=O)O)(NC(=O)c1ccc([N+](=O)[O-])cc1)C(=O)O (configuration not stated),114%,105%,103%,107%,98.9%,90.4%,99.3%
ClC1C2CC(c3ccccc32)C1Cl (configuration not stated),102%,120%,110%,103%,105%,110%,116%
COc1cc(/C=C/C(=O)Nc2cccnc2Nc2cc(OC)c(OC)c(OC)c2)cc(OC)c1OC,96.7%,96.6%,99.1%,87.9%,88.6%,97%,103%

SMILES,growth (BT-549 breast),growth (MDA-MB-435 melanoma),growth (SW-620 colon),growth (MCF7 breast),growth (HCT-116 colon),growth (HCC-2998 colon),growth (KM12 colon)
CCCCn1c(Cc2ccc(Cl)cc2)nc2cc(OC)c(OC)cc2c1=O,38%,74.1%,95.6%,86.5%,52.5%,75.8%,76.1%
COc1cc(/C=C/C(=O)N2CCN(C(=O)/C=C/c3ccccc3)CC2)cc(OC)c1OC,104%,111%,109%,110%,105%,102%,118%
C=Cc1nn2c(CCC(=O)c3nc4ccccc4[nH]3)nnc2s1,95.4%,100%,102%,93.8%,98.5%,98%,97.7%
C=C1c2c(C)nn(-c3ccc(C#CCOC4OC(CO)C(O)C(O)C4O)cc3)c2N(C)C23C[C@H]1C1(C)c4c(C)nn(-c5ccc(C#CCOC6OC(CO)C(O)C(O)C6O)cc5)c4N(C)C(C)(C[C@H]12)C3 (some centres not stated),3.47% (active),0.0883% (active),11.6%,-0.735% (active),0.942% (active),-3.04% (active),-23.3% (active)
COc1ccc(C(=O)Nc2nc(-c3ccc(Cl)cc3)cs2)cc1,105%,97.7%,96.3%,92.9%,109%,112%,99.2%
CCOC(=O)c1ccccc1OC(=O)NNc1ccccc1,48.3%,50%,45.6%,50.3%,70.8%,40%,55%
CCC(C)CC(C)C(=O)c1c(O)ccn(O)c1=O (configuration not stated),35.6%,46.8%,25%,18.9%,22.7%,89.7%,34.2%
O=C1C2C3C=CC(O3)C2C(=O)N1Nc1ccccc1 (configuration not stated),108%,96.9%,108%,98.9%,106%,102%,115%
COc1cccc2c1O/C(=C\c1c([N+](=O)[O-])ncn1C)C2=O,98%,91.6%,105%,88.4%,83.3%,105%,105%
Clc1ccccc1[C@@H]1C[C@@H]2Cc3cc(Br)c4ccccc4c3N1O2,50.1%,-32% (active),16.6%,12.7%,20.3%,56.4%,33.5%
Cn1cc(-c2csc(-c3c[nH]c4ncccc34)n2)c2cc(Br)cnc21,45.5%,33.8%,39.2%,35%,5.99% (active),64.2%,63.1%
Cc1ccc(NC(=O)CSc2nnc3n(Cc4ccccc4)c(=O)c4c(C)c(C(N)=O)sc4n23)cc1,74.3%,31.5%,53.7%,44.8%,9.8% (active),34.3%,51.2%
Nc1ncc(-c2cnn(C3CCNCC3)c2)cc1-c1nc2cc(Cl)ccc2o1,61.3%,-100% (active),-100% (active),-93.3% (active),-100% (active),-100% (active),-100% (active)
COc1cc(C2NC(c3ccc(Cl)cc3)C(C)C(=NC(=O)c3cnccn3)C2C)cc(OC)c1OC (configuration not stated),102%,108%,114%,93.1%,78.9%,129%,90.7%
OC(CCC(O)(c1ccccc1)c1ccccc1)(c1ccccc1)c1ccccc1,121%,69.9%,69.6%,87.3%,80.5%,83.4%,75%
Nc1ccccc1-c1ccc([N+](=O)[O-])cc1,-33.9% (active),52.4%,43.8%,40.1%,60.1%,29.8%,24.1%
COC(=O)[C@]12CC[C@@H](C)[C@H](C)[C@@H]1C1=CC[C@@H]3[C@@]4(C)C[C@@H](OC(=O)c5ccco5)[C@H](O)[C@@](C)(CO)[C@@H]4[C@H](O)C[C@@]3(C)[C@]1(C)CC2,-68.1% (active),-86.7% (active),-81.4% (active),-73.7% (active),-63.3% (active),-89.1% (active),-85.8% (active)
Cc1cc(C)c2c(c1)N1OC(C2)C[C@H]1/C=C/c1ccccc1 (some centres not stated),105%,87.2%,108%,88%,84.6%,98.2%,107%
